# Source: PubChem BioAssay
# Marburg entry inh = qHTS for inhibitors of binding or entry into cells for Marburg Virus | AID 540276, 2011 | Potency, µM (highest dose often 37.8 µM), for inactives: top-dose activity change, negative = inhibition, most hits filed as inhibitors | Marburg virus pseudotyped entry inhibition, cell reporter | hit rate 1.8% among 300,000; calls by dose curve; tested in HEK293 cells; note: potency is the fitted concentration of half-maximal effect
# Lassa entry inh = qHTS for Inhibitors of binding or entry into cells for Lassa Virus; Lassa virus pseudotype entry inhibition, cell reporter; Potency, µM (doses to about 37.9 µM), inactives show at the top dose activity change, negative = inhibition, most hits filed as inhibitors; hit rate 1.2% among 300,000; AID 540256, 2011; calls by dose curve; tested in HEK293 cells; note: potency is the fitted concentration of half-maximal effect; nearly all actives have a fitted effect of over 50% in size
# Vaccinia mCherry = qHTS for Stage-Specific Inhibitors of Vaccinia Orthopoxvirus: mCherry Reporter Primary qHTS. Vaccinia virus mCherry reporter infection, fluorescence. hit rate 0.63% among 310,000. AID 720579, 2013. Potency, µM (titrated, usually from 36.5 µM), for the others: top-dose activity change, negative = inhibition, hits mostly inhibitors; calls by dose curve; tested in A549 cells; note: potency is the fitted concentration of half-maximal effect; nearly all actives have a fitted effect of over 35% in size
# HCMV antiviral = qHTS Assay for inhibitors of the human cytomegalovirus (HCMV) | activity change, negative = inhibition, % at 57.5 µM | hit rate 4.5% among 410,000 | HFF cells, HCMV-luciferase reporter, 72 h; stronger effect = lower value; in the data active = activity change below about -60%; inconclusive = no clear call, values can overlap the other calls; inactive = above about -39%
#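 Cell-based, HFFs, 1000 cells/well, 16 h 37C; cpds in DMSO + HCMV-luc, MOI 1 PFU/cell; 72 h 37C; OneGlo luminescence after 5 min RT; norm. to buffer vs Salinomycin 10uM.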
# VACV Venus inh = qHTS for Stage-Specific Inhibitors of Vaccinia Orthopoxvirus: Venus Reporter Primary qHTS | Vaccinia virus Venus reporter expression, fluorescence | Potency, µM (series often up to 36.5 µM), for inactives: at the top dose activity change, negative = inhibition, actives largely listed as inhibitors | hit rate 0.46% among 330,000 | AID 720580, 2013; calls by dose curve; tested in A549 cells; note: potency is the fitted concentration of half-maximal effect; nearly all actives have a fitted effect of over 30% in size
# HCV inh = qHTS Assay for Inhibitors of Hepatitis C Virus (HCV) | hit rate 3.4% among 340,000 | AID 651820, 2012 | Potency, µM (doses to about 41.8 µM), for the others: at the top dose activity change, negative = inhibition, usual class: inhibitors | Huh7.5.1 HCVcc-Cre infection, luciferase reporter, 44 h; active = well fitted inhibition curve with a large enough effect; inconclusive = small, poorly fitted or top-dose-only effect, or another doubt; inactive = no such curve, though single readings can be large or run the other way; note: potency is the fitted concentration of half-maximal effect
#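 Cells seeded at 1,000/well and cultured 4 h, then compounds added followed by HCVcc-Cre virus (~0.5 moi). After 44 h further culture, luciferase substrate was added, plates held 15 min at room temperature, and luminescence read for 15 sec.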
# An asterisk follows results filed as active; i = inactive; ? = inconclusive; . = no result given; [ ] = remark or other dose. The list is not random: actives were taken first. Their share in the collection is about 7.8%. % is set by controls: 0 for no effect and ±100 for the full control effect.
SMILES,Marburg entry inh,Lassa entry inh,Vaccinia mCherry,HCMV antiviral,VACV Venus inh,HCV inh
CCOC(=O)c1sc2nc(C)nc(NCc3ccccc3OC)c2c1C,?,-13.7%[46.1 µM],i,-72.6*,-5.2%,?
CC(C)c1c(C(=O)NCC2(N3CCCCC3)CCCC2)cnn1-c1nccc(-c2ccco2)n1,.,.,-14.6%,.,-10.7%,.
CS(=O)(=O)N1CCc2cc(C(=O)Nc3ccc(C(F)(F)F)cc3)ccc21,14.1%[46.1 µM],?,-13.3%,-62.8*,-13.7%,.
Cc1ccc2[nH]c3c(N4CCc5ccccc5C4)ncnc3c2c1,6.31µM*,?,?,-67.1*,?,3.55µM*
C=CCSc1nnc(NC(=O)c2nc(SCC)ncc2Cl)s1,2.5%,0.4%,.,-28.4,.,18.2%
O=C(Nc1ccc2c(c1)OCO2)c1ccc2c(c1)OCO2,?,?,-15.6%,8.3,-5.8%,-9.1%
O=C(CSc1ccc2ccccc2c1Br)Nc1cccc(S(=O)(=O)NC2=NCCCCC2)c1,?,?,?,4.6,10µM*,-22.1%
COc1ccc(CCNc2oc(Cc3cccc4ccccc34)nc2C#N)cc1OC,?,?,.,-16.6,?,7.94µM*
COC(=O)[C@@H]1[C@@H](CO)[C@@H]2Cn3c(ccc(Br)c3=O)[C@H]1N2Cc1cc(F)ccc1F,.,.,.,53.6,.,.
COc1ccccc1C(=O)NC(=S)Nc1cccnc1Cl,?,?,-3.9%,55.9,-0.5%,11.2µM*
Cc1ccc(N(CC(=O)NCCc2ccccc2)C(=O)c2csnn2)cc1,-7.7%[46.1 µM],-12.5%[46.1 µM],-4.3%,-87.6*,-2.5%,-12.4%
CCCCCNC(=O)C(c1ccc(C(F)(F)F)cc1)n1c(=O)c(-c2ccco2)nc2ccccc21 (centres undefined),.,.,-0.9%,15.2,-18.6%,.
COCCNC(=S)N/N=C(\C)c1ccc(OC)cc1,-3.9%,?,-10.1%,-21.4,-12.0%,2.4%
O=C(c1ccc(N2CCN(C(=O)c3ccc(F)c(F)c3)CC2)cc1)c1cccc(F)c1,.,.,.,-72.4*,.,?
CCOC(=O)OC[C@H]1O[C@H](c2ccc(C(C)=O)cc2)C=C[C@H]1Oc1ccc(-c2ccccc2)cc1,2.8%[14.2 µM],?,.,.,.,.
CCOC(=O)N1CCN(c2c(NCc3ccc(F)cc3)c(=O)c2=O)CC1,.,.,-19.6%,-30.7,-7.9%,-11.6%
O=C(NC(=S)Nc1cccc2[nH]ncc12)c1ccccc1,?,4.3%[46.1 µM],i,-61.6*,-7.2%,-0.2%
COc1ccc(C(CC(=O)Nc2ccc(Cl)cc2F)NC(=O)C(F)(F)F)cc1 (centres undefined),-28.1%,-2.9%,.,-89.2*,.,4.9%
O=C(Nc1cccc(Cl)c1)N1CC2CCCN2c2ccccc21 (centres undefined),.,?,-12.5%,20.2,-9.2%,.
CC(NCCC(c1ccccc1)c1ccccc1)c1ccccc1 (centres undefined),?,23.1µM*,?,-39.7,?,?
COc1ccc(Cl)cc1N1C(=O)[C@@H]2C[C@H]1CN2Cc1nc2ccccc2nc1C,.,.,-5.8%,.,9.7%,.
O=C1CCC[C@@H]2[C@@H](Cc3ccccc3)[C@@H](Nc3ccccc3)C[C@@H]3CCN1[C@@H]32,.,.,i,.,-8.8%,.
CN1C[C@]2(CCN3CCCC(C)(C)[C@@H]32)c2ccccc21,.,.,.,17.6,.,.
O=C(CCc1nc(-c2cccs2)no1)Nc1cccc([N+](=O)[O-])c1,0.8%[46.1 µM],7.8%[46.1 µM],-8.1%,-7.9,-17.5%,.
COc1ccc(C)cc1S(=O)(=O)Nc1cccc(-c2ccc(N3CCCC3)nn2)c1,.,1.4%[46.1 µM],-14.9%,16.0,-12.1%,.
SMILES,Marburg entry inh,Lassa entry inh,Vaccinia mCherry,HCMV antiviral,VACV Venus inh,HCV inh
COc1ccc(-c2nnc(-c3ccc(C)cc3)o2)cc1,?,20.9%[46.1 µM],i,12.5,-14.1%,0.3%
C(=N/n1c2ccccc2c2ccccc21)/c1ccco1,-22.8%[46.1 µM],-1.7%,.,43.0,?,8.91µM*
O=C(CN1C(=O)COc2ccc(S(=O)(=O)NC3CCCC3)cc21)NCc1ccc(Cl)cc1,.,-9.9%[46.1 µM],-21.3%,2.3,-16.3%,.
C/C(=N\OCC(=O)N/N=C/c1ccc(C)cc1O)c1cccs1,-18.6%,14.5%,.,6.6,.,10µM*
COc1ccccc1C1N(c2ccc(Cl)cc2)C(=O)C2CCCN21 (centres undefined),4.61µM*,?,.,-75.3*,.,-18.9%
COc1ccc2nc(C)cc(N/N=C/c3ccc(F)cc3)c2c1,?,?,?,-18.1,10µM*,?
CN(C)c1ccc(Nc2nc(N)c3ccccc3n2)cc1,0.631µM*,0.891µM*,?,-29.8,-27.0%,?
COc1ccc(-c2oc3ncnc(NCCN4CCOCC4)c3c2-c2ccc(OC)cc2)cc1,?,?,-0.1%,.,-9.7%,?
COc1ccc(NC(=O)C2CCCN(c3c4c(nc5ncnn35)CCC4)C2)cc1OC (centres undefined),-17.1%,-26.3%,.,8.6,.,-22.1%
CSc1cccc(NS(=O)(=O)c2ccc3c(c2)CCN3C(C)=O)c1,.,.,.,-87.9*,.,5.62µM*
Cc1nnc(NC(=O)CSc2ncc(-c3ccccc3)[nH]2)s1,.,.,.,13.4,.,2.4%
CNC(=O)C1CC(=O)N(CCc2ccc(C)cc2)C1 (centres undefined),?,5.3%[46.1 µM],-13.5%,-69.5*,-6.1%,14.7%
O=C1CC(c2ccco2)CC2=C1C1c3ccccc3C(=O)N1c1ccccc1N2 (centres undefined),?,-9.3%,.,-24.2,?,?
COc1ccc(NC(=O)CSc2nc(C)cc(C)c2C(=O)Nc2ccccc2OC)cc1,-9.4%[46.1 µM],-6.4%[46.1 µM],-9.5%,0.7,-8.4%,.
Cc1oc(-c2ccccc2F)nc1CS(=O)(=O)CC(=O)N1CCN(c2ccc(Cl)cc2)CC1,-27.2%[46.1 µM],?,?,-82.8*,?,.
O=S1(=O)C=CCN1C1CCCC1,.,7.2%[46.1 µM],.,.,.,.
O=C(C[n+]1cc(-c2ccccc2)n2c1CCC2)Nc1nc(-c2ccc(F)cc2)cs1,?,14.0%,i,7.9,-8.8%,0.708µM*
COc1ccc(S(=O)(=O)N2CCCCC2)cc1NC(=O)C1CC1(Cl)Cl (centres undefined),.,.,i,?,-10.7%,.
